Test results published in PubChem BioAssay.
The source made the active and inactive calls.

Legend:
[1] = small molecules captured by biotinylated probe aFSTL3 – biochemical, small-molecule microarray, fluorescence 635/667, stem cell growth factor project, primary screen (AID 1064); conditions: higher = more signal;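 also: measures binding of the biotinylated anti-FSTL3 antibody to printed compounds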
[2] = binders from COS7 lysate, DM2A8 probe, primary screen, torsin A project, cell lysate, small-molecule microarray, fluorescence 635/667 (AID 1065); conditions: higher = more signal, COS7 lysate expressing mutant human TOR1A
[3] = small molecules captured by biotinylated probe aFGF2 – biochemical, small-molecule microarray, fluorescence 635/667, stem cell growth factor project, primary screen (AID 1067); conditions: higher = more signal;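 also: measures binding of biotinylated aFGF2 protein to printed compounds on slides; z-score merges feature fluorescence and signal-to-noise across triplicate slides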
[4] = small molecules captured by biotinylated probe aFGF10 – biochemical, small-molecule microarray, fluorescence 635/667, stem cell growth factor project, primary screen (AID 1071); conditions: higher = more signal;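 also: score merges 667 nm spot intensity and signal to noise from triplicate slides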
[5] = target: Neurogenic locus notch homolog protein 2 (Homo sapiens) (UniProt Q04721); assay: small molecules binding Notch2 protein – biochemical, small-molecule microarray, 635 nm fluorescence, stem cell growth factors, primary screen (AID 1073); conditions: higher = more signal
[6] = target: Pro-neuregulin-1, membrane-bound isoform (Homo sapiens) (UniProt Q02297); assay: small molecules binding neuregulin-1 protein – biochemical, small-molecule microarray, fluorescence 635/667, psychiatric disease protein project, primary screen (AID 1075); conditions: NRG1 binding, 635 nm fluorescence, higher = more signal;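 also: score combines 667 nm spot fluorescence with signal to noise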
Pro-neuregulin-1, membrane-bound isoform (Homo sapiens), sequence (Q02297 whole entry, looked up, the tested form may be a part, canonical isoform): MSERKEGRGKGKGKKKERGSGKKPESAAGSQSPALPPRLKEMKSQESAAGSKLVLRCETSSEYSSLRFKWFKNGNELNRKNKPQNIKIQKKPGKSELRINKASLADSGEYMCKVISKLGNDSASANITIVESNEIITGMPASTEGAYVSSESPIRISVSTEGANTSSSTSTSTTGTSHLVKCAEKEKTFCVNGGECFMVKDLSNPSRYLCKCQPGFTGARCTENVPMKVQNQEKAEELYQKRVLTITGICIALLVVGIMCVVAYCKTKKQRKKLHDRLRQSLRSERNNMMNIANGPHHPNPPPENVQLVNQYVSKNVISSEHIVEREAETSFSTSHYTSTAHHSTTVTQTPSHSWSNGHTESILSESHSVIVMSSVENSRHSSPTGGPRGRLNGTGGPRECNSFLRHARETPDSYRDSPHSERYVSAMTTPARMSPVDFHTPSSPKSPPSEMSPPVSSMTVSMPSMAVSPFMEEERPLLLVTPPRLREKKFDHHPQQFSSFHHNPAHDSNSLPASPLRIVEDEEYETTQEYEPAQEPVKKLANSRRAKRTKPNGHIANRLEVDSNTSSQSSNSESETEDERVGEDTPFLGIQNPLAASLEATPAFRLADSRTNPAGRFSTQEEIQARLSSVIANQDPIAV

[7] = test system: Neuregulin-1 EGF-like domain; assay: small molecules binding NRG1 EGF domain – biochemical, small-molecule microarray, 635 nm fluorescence, primary screen (AID 1081); conditions: higher = more signal;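 also: binding of the protein to compounds printed on small-molecule microarray slides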
[8] = FRG1 expression reporter modulators in myotubes – cell-based, C2C12 myotubes, firefly/Renilla luciferase, luminescence, FRG1 inhibition for FSHD, primary screen (AID 1084); conditions: FRG1 promoter luciferase, higher = more signal, called active from +8 up or from −8 down
[9] = small molecules captured by biotinylated probe aFST – biochemical, small-molecule microarray, fluorescence 635/667, stem cell growth factor project, primary screen (AID 1086); conditions: higher = more signal;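 also: score merges 667 nm fluorescence with signal-to-noise of each printed compound spot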
[10] = binders of probe aHhip on microarray, primary screen, stem cell growth factor project, biochemical, small-molecule microarray, fluorescence 635/667 (AID 1087); conditions: higher = more signal;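 also: score merges spot fluorescence at 667nm with spot signal to noise ratio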
[11] = test system: PRMT1 (protein arginine N-methyltransferase 1); assay: small molecules binding arginine methyltransferase PRMT1 – biochemical, small-molecule microarray, 635 nm fluorescence, primary screen (AID 1088); conditions: higher = more signal;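 also: binding of Prmt1 protein to compounds spotted on small-molecule microarray slides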
[12] = growth effects on S. cerevisiae YJM789 – YJM789 clinical isolate, OD600, 24 h, basal, primary screen (AID 1089); conditions: higher = more signal, called active from +8 up or from −8 down;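 also: growth of clinical yeast isolate S. cerevisiae YJM 789 seeded 1000 cells per well; test concentration not given here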
[13] = S. pombe growth modifiers, basal conditions – strain 972, OD600, 24 h, no modulator, primary screen (AID 1090);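 also: basal condition with compound alone and no growth modifier present; test concentration not given here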; conditions: S. pombe 972 growth, higher = more signal, called active from +8 up or from −8 down
[14] = budding yeast growth modifiers under rapamycin – strain BY4716, OD600, 96 h, primary screen (AID 1091); also: test concentration not given here; conditions: S. cerevisiae BY4716 + rapamycin, higher = more signal, called active from +8 up or from −8 down
[15] = target: Torsin-1A-interacting protein 2 (Homo sapiens) (UniProt Q8NFQ8); assay: small molecules binding lysate-expressed LULL1 – cell lysate, human LULL1 lysate, 635/667 nm fluorescence, primary screen (AID 1092); conditions: small-molecule microarray, hLULL1 lysate binding, 635 nm fluorescence; higher = more signal;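 also: probe is lysate of COS7 cells overexpressing human LULL1; score merges per-feature 667 nm fluorescence with signal-to-noise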
Torsin-1A-interacting protein 2 (Homo sapiens), sequence (Q8NFQ8 whole entry, looked up): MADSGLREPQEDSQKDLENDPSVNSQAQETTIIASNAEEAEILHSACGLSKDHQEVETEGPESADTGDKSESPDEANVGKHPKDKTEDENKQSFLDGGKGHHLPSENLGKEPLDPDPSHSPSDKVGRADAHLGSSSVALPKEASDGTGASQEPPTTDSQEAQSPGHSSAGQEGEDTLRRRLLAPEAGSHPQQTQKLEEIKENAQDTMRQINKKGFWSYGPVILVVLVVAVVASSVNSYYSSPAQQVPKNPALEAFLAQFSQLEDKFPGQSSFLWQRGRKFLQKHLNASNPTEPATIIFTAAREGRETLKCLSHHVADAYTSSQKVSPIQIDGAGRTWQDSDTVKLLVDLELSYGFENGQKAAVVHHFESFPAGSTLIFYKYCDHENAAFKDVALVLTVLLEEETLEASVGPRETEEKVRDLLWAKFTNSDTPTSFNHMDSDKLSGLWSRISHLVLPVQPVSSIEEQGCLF

[16] = optical density change of DRC41 E. coli – strain DRC41, OD650, 24 h, E. coli filamentation project, primary screen (AID 1093);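 also: MC1000 strain lacking acrAB efflux and sulA so SOS filamentation is blocked; test concentration not given here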; conditions: E. coli DRC41 growth, higher = more signal, called active from +8 up or from −8 down
[17] = probe aLefty2 binding to arrayed compounds – biochemical, biotinylated probe, 635/667 nm fluorescence, primary screen (AID 1094); conditions: small-molecule microarray, higher = more signal;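 also: score merges spot fluorescence near 667 nm with spot signal-to-noise ratio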
[18] = test system: Noggin (protein binding on small-molecule microarray); assay: small molecules binding Noggin protein – biochemical, 635/667 nm fluorescence, primary screen (AID 1095); conditions: 635 nm fluorescence, higher = more signal;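 also: score merges 667 nm feature fluorescence with signal to noise over triplicate slides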
[19] = target: Neurogenic locus notch homolog protein 3 (Homo sapiens) (UniProt Q9UM47); assay: small molecules binding NOTCH3 protein – biochemical, 635/667 nm fluorescence, primary screen (AID 1096); conditions: small-molecule microarray, 635 nm fluorescence, higher = more signal
Neurogenic locus notch homolog protein 3 (Homo sapiens), sequence (Q9UM47 whole entry, looked up): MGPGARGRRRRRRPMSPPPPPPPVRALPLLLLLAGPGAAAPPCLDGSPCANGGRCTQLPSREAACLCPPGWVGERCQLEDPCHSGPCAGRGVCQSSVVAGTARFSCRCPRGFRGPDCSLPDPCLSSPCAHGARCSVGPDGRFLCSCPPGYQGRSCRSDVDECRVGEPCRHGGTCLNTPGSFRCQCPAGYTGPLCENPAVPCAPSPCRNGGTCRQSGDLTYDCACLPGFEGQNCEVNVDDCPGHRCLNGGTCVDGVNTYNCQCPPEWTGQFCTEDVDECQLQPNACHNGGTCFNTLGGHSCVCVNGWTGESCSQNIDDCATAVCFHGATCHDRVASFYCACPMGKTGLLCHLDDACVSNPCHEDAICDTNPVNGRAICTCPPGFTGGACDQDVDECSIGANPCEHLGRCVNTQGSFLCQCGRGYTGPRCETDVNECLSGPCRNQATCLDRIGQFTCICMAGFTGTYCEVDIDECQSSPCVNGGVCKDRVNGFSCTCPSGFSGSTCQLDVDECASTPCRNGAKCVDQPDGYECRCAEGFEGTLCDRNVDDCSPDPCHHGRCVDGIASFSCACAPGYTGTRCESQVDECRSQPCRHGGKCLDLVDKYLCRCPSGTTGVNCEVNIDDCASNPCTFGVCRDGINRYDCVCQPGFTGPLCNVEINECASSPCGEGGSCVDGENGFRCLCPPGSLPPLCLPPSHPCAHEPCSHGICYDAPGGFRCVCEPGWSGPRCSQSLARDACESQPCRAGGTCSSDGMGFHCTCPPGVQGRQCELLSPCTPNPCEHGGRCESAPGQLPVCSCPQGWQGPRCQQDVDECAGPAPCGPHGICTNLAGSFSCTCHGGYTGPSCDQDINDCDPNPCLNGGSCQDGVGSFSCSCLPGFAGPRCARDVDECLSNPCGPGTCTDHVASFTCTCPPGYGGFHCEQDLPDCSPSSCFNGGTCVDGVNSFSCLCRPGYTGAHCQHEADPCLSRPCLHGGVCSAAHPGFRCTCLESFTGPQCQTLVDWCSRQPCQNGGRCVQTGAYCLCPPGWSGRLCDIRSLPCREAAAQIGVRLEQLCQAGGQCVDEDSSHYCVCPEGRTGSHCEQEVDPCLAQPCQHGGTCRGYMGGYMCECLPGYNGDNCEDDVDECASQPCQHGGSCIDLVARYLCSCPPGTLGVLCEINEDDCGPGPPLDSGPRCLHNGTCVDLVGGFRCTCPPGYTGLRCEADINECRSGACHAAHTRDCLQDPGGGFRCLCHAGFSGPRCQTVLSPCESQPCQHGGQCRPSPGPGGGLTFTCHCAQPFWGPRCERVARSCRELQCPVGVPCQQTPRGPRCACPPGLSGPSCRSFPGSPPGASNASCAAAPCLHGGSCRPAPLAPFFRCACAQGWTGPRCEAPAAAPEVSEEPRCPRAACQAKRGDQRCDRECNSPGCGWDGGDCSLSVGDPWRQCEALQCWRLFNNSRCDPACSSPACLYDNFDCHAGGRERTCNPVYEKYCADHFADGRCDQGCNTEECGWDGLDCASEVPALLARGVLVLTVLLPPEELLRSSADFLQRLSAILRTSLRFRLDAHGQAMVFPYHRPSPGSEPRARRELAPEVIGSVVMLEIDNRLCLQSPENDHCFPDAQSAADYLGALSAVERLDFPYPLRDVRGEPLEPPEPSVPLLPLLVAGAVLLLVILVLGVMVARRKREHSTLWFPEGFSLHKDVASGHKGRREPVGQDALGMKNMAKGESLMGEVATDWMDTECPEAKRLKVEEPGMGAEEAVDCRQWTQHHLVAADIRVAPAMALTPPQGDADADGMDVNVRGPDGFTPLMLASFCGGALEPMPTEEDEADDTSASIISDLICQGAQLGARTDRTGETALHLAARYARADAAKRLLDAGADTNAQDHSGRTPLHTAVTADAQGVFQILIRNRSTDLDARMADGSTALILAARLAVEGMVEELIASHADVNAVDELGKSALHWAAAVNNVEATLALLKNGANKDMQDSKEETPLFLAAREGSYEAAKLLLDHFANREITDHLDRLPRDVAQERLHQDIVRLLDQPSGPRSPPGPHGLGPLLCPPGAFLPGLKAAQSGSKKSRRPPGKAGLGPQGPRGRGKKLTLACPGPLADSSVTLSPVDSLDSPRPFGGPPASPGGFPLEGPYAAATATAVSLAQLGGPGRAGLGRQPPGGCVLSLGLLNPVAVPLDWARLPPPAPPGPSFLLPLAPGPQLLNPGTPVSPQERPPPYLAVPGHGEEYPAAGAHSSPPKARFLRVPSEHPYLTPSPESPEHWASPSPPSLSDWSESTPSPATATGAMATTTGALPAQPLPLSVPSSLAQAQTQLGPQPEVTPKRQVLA

[20] = probe aEGFR binding to arrayed compounds – biochemical, biotinylated probe, 635/667 nm fluorescence, primary screen (AID 1097); conditions: small-molecule microarray, higher = more signal;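 also: probe is a biotinylated anti-EGFR antibody binding compounds printed on slides; score combines fluorescence near 667 nm and signal to noise of each spot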

| Compound | composite z-score [1] | composite z-score [2] | composite z-score [3] | composite z-score [4] | composite z-score [5] | composite z-score [6] | composite z-score [7] | z-score [8] | composite z-score [9] | composite z-score [10] | composite z-score [11] | z-score [12] | z-score [13] | z-score [14] | composite z-score [15] | z-score [16] | composite z-score [17] | composite z-score [18] | composite z-score [19] | composite z-score [20] |
| --- | --- | --- | --- | --- | --- | --- | --- | --- | --- | --- | --- | --- | --- | --- | --- | --- | --- | --- | --- | --- |
| COc1cccc(OC)c1C(=O)O[C@H]1[C@@H]2OC(=O)[C@H](Cc3cccc(Br)c3)C/C=C/C[C@@H](Cc3cccc(Br)c3)C(=O)O[C@H]2[C@@H](OC)O[C@@H]1CO | 0.0113 | 0.94 | -0.0262 | 0.205 | 0.194 | 1.28 | 0.945 | -0.199 (inactive) | 0.401 | 0.101 | 1.4 | -0.372 (inactive) | -0.246 (inactive) | 0.231 (inactive) | 1.08 | -1.17 (inactive) | -0.0711 | 0.8 | 0.541 | -0.0678 |
| COc1ccc([Si](C)(C)[C@H]2[C@H](CCn3cc([C@H](O)c4ccccc4)nn3)O[C@@]3(C(=O)N(c4ccccc4)c4ccccc43)[C@@H]2C)cc1 | -0.0662 | -0.125 | -0.137 | 0.0529 | -0.0554 | 0.44 | 0.248 | -0.805 (inactive) | -0.0512 | -0.236 | 1.56 | 1.02 (inactive) | 1.11 (inactive) | 1.88 (inactive) | 0.147 | 1.58 (inactive) | -0.166 | 1.1 | 0.802 | -0.187 |
| CC(C)CNC(=O)[C@@]1(C)c2ccccc2C(=O)N(Cc2cc(F)cc(C(F)(F)F)c2)[C@H]1c1ccc(CO)cc1 | -0.182 | -0.188 | -0.0422 | 0.325 | -0.102 | 0.669 | 1.11 | -1.48 (inactive) | 0.0289 | 0.0722 | 1.56 | -1.08 (inactive) | -0.428 (inactive) | -0.629 (inactive) | 2.6 | 0.149 (inactive) | -0.0172 | 0.602 | 0.616 | -0.165 |
| CCOC(=O)C[C@H]1[C@H](OC(=O)c2ccc(-c3ccccc3)cc2)[C@@H](NC(=O)CC(C)C)c2cc(OCCCO)ccc2N1C(=O)Cc1ccc(OC)cc1 | 0.0706 | 0.445 | -0.0131 | 0.135 | 0.119 | 0.828 | -0.023 | -0.33 (inactive) | 0.367 | 0.77 | 0.403 | -1.15 (inactive) | -0.218 (inactive) | 0.143 (inactive) | 0.734 | -1.1 (inactive) | 0.19 | -0.316 | -0.117 | -0.0084 |
| CCCC=C(CCC)[C@@H](NC(=O)c1ccccc1)c1ccc(C(=O)OC)cc1 | 0.0872 | 0.78 | 0.502 | 0.752 | 0.541 | -0.0843 | 1.19 | 3.19 (inactive) | 1.01 | 1.09 | 0.661 | -0.532 (inactive) | -1.5 (inactive) | -0.938 (inactive) | 2.56 | 0.689 (inactive) | 0.688 | 0.748 | 0.997 | 0.23 |
| C[N+](C)(C)CCCCCCNC(=O)[C@H]1C[C@H]2C(=O)NCC(=O)N2[C@H]1c1cccc(OCCO)c1 | -0.513 | 0.44 | -0.0316 | 0.817 | -0.0407 | 0.205 | 1.27 | 2.33 (inactive) | -0.393 | -0.737 | 1.22 | -0.874 (inactive) | 0.198 (inactive) | 0.0891 (inactive) | 3.07 | -0.329 (inactive) | -0.133 | 1.48 | 1.12 | 0.208 |
| CCCCC=C[C@@H](NC(=O)c1ccc(C(F)(F)F)cc1)c1ccccc1 | 0.385 | 0.0374 | -0.0583 | -0.0239 | -0.955 | 0.297 | -0.444 | 1.02 (inactive) | -0.392 | 0.449 | -0.461 | -0.27 (inactive) | -8.36 (active) | -1.79 (inactive) | 0.748 | -1.07 (inactive) | -0.0285 | -0.905 | -0.76 | -0.566 |
| C=C(CCCC)C(=O)CC[C@H](OC(C)=O)c1ccccc1OCCO | -0.327 | -0.0867 | -0.0471 | 0.776 | 0.435 | 0.898 | -0.0255 | -0.881 (inactive) | 0.167 | -0.358 | 1.19 | 0.489 (inactive) | -2.03 (inactive) | -0.438 (inactive) | 0.383 | 0.733 (inactive) | -0.12 | 0.0384 | 0.67 | -0.177 |
| CN1C(=O)[C@]2(CCS(=O)(=O)c3ccccc3)N=C(c3ccc(OCCCO)cc3)O[C@@H]2c2ccccc21 | 0.511 | 0.485 | -0.0984 | 0.255 | 0.768 | 1.75 | 1.41 | -0.34 (inactive) | 0.135 | 0.238 | 1.54 | 0.921 (inactive) | -0.895 (inactive) | 3.62 (inactive) | 3.41 | -0.532 (inactive) | -0.0271 | 0.804 | 1.12 | -0.168 |
| Cc1ccc(S[C@]2(C(=O)NC3CC3)CC(=O)N(Cc3cc(C(F)(F)F)cc(C(F)(F)F)c3)[C@@H]2c2ccc(CO)cc2I)cc1 | 0.385 | 1.11 | 0.21 | 0.0945 | -0.262 | 0.212 | 1.27 | 0.528 (inactive) | 0.457 | -0.494 | 1.28 | -5.04 (inactive) | -3.38 (inactive) | -0.429 (inactive) | 2.2 | 0.545 (inactive) | -0.242 | 0.502 | 0.409 | 0.395 |
